Measurements from PubChem BioAssay AID1578 (Sanford-Burnham Center for Chemical Genomics, 2009).
The campaign covered roughly 290,000 compounds. About 3,000 (1%) were called active. For the sample, actives were picked, then their nearest neighbours and some compounds at random. Unmarked numbers belong to inactive results. No stated cut-off is given here; in the data, active means inhibition mostly above about 36% (no sharp cut-off); inactive means mostly below about 34%.

test: NOD1 signaling inhibitors, primary screen, cell-based, luminescence, uHTS (AID 1578); settings: NOD1-driven NF-kB luciferase reporter cells, at 4 µM, active compounds read high;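 further: HEK-293T reporter cells stimulated with the NOD1 agonist gamma-tri-DAP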

| SMILES | inhibition |
| --- | --- |
| COc1ccc(NC(=O)c2cc(-c3cc(Cl)ccc3O)n[nH]2)c(OC)c1 | -3.3% |
| COc1ccc(Oc2ccc(N/C=C3\CCCC3=O)cc2)cc1 | -29.4% |
| COC(=O)c1ccc(NC(=O)CCN2C(=O)CSC2=O)cc1 | -44.1% |
| CC(=O)c1cccc(NC(=O)c2ccc(N(Cc3ccccc3C)S(C)(=O)=O)cc2)c1 | 6.4% |
| CCOC(=O)c1[nH]n(-c2ccc(Cl)cc2)c(=O)c1C | -33.9% |
| Nc1nc(CSCc2ccccc2)nc(N2CCOCC2)n1 | 2% |
| N#Cc1c(-c2ccccc2)c(C#N)c2nc3ccccc3n2c1N | 37.8% |
| Nc1cccc2nc3ccccc3cc12 | -65% |
| COc1ccc(N)cc1S(=O)(=O)Nc1ccccc1Cl | 9.1% |
| CCS(=O)(=O)n1nc(-c2ccccc2)nc1NCc1ccco1 | -33.3% |
| CCCn1c(N)c(C(c2ccc(OC)cc2)N2CCN(c3ccccc3)CC2)c(=O)[nH]c1=O (stereo not given) | 10% |
| CC(=O)c1c(C)nn(CC(O)COc2ccc3ccccc3c2)c1C (stereo not given) | -16.4% |
| Cc1cc(NCc2ccccc2)nc(-c2ccccc2O)n1 | -41.6% |
| O=C(C1COc2ccccc2O1)N1CCc2ccccc21 (stereo not given) | -44.3% |
| O=C(O)Cn1cc(C(=O)C2CC2)c2ccccc21 | -13.5% |
| CCO[C@H]1OC(C(=O)N2CCCCCCC2)=C[C@@H](C)[C@@H]1CCCO | 40% (active) |
| CCN1/C(=C/c2ccc3ccccc3[n+]2CCCS(=O)(=O)[O-])C=Cc2cc(C)ccc21 | -1.5% |
| COc1ccc(/C=C2\SC(=O)N(CCc3nnc(N)s3)C2=O)cc1 | 1.5% |
| COc1ccc(C(=O)Nc2nnc(Cc3ccccc3)s2)c(OC)c1 | -43.9% |
| COc1ccc(NC(=O)Cn2c3ccc(OC)cc3c3nc4n(c(=O)c32)CCS4)cc1 | -15.9% |
| COc1ccc(Cl)cc1NC(=O)CN1C(=O)NC2(CCCC2)C1=O | -8.5% |
| Cc1ccc(C)c(-n2nnnc2SCC(=O)Nc2c(C)n(C)n(-c3ccccc3)c2=O)c1 | -6.2% |
| CCCN(CC(=O)Nc1ccc(C(N)=O)cc1)CC(=O)Nc1ccc(F)c(F)c1F | 38.1% (active) |
| COc1ccc(N2CC(C(=O)Nc3nnc(SCc4cccnc4)s3)CC2=O)cc1 (stereo not given) | -15.4% |

| SMILES | inhibition |
| --- | --- |
| C=CCN1C(=O)/C(=C2/C(=O)N(CC(=O)O)c3ccccc32)S/C1=N/c1nccs1 | -5.4% |
| COC(=O)c1cccc(NC(=O)NC(=O)c2ccccc2Cl)c1 | 30% (active) |
| CC1Cc2c([nH]c3ccccc23)C(=O)N1 (stereo not given) | 26.8% |
| COc1ccc(OC)c(Nc2nc(-c3c(C)nc4ncccn34)cs2)c1 | -9.4% |
| CC1(C)CN=C(N(C(=O)Nc2ccccc2)c2ccccc2F)S1 | -4.1% |
| COc1cccc(CNC(=O)CCC(=O)N2CCSc3ccccc32)c1OC | 5.1% |
| COCCN=C1NN=C(c2cc(C)n(CC3CCCO3)c2C)CS1 (stereo not given) | 9.1% |
| O=C(Nn1cc(C(=O)Nc2ccc(F)cc2F)c2ccccc2c1=O)c1cnccn1 | -21.1% |
| Oc1c(Cl)cc(Cl)cc1Sc1cc(Cl)cc(Cl)c1O | -35.5% |
| CC(=O)C(C)n1c(CN2CCN(C(=O)c3ccco3)CC2)nc2c1c(=O)n(C)c(=O)n2C (stereo not given) | -0.4% |
| CCc1ccccc1NC(=O)Nc1ccc(F)cc1 | -25.3% |
| CCOC(=O)CS(=O)(=O)c1nc(-c2ccccc2)cc(C(F)(F)F)n1 | 69.2% (active) |
| COc1ccc(CCCC(=O)Nc2ccc(F)cc2)cc1 | 11.5% |
| Cc1cc(C)c(Nc2cc(S(=O)(=O)O)c(N)c3c2C(=O)c2ccccc2C3=O)c(C)c1 | 69.6% (active) |
| CCN(CC)S(=O)(=O)c1ccc(F)cc1 | 71.7% (active) |
| O=C(N/N=C(\c1ccccc1)c1ccccn1)c1cccc([N+](=O)[O-])c1 | 103% (active) |
| Nc1ccc(C(=O)n2c3ccccc3c3ccccc32)cc1 | 75.2% (active) |
| CCOc1ccc(NC(=O)COC(=O)Cc2ccc(S(=O)(=O)N3CCOCC3)s2)cc1 | 5.1% |
| Cn1c(O)c(N=NC(=O)CNC(=O)/C=C/c2ccccc2)c2ccccc21 | 24.3% |
| O=S(=O)(Nc1nnc(C(F)(F)F)s1)c1ccc(Cl)cc1 | -6.4% |
| CCC(c1nnc(SCC(=O)NC23CC4CC(CC(C4)C2)C3)o1)N(C)C (stereo not given) | -5.8% |
| Cc1csc(NC(=O)CSc2nnc3ncccn23)n1 | -6.2% |
| O=C1COc2ccc(C(=O)COC(=O)CCc3ccc(S(=O)(=O)N4CCOCC4)cc3)cc2N1 | 1.2% |
| Cc1sc2ncn(CC(=O)NCC(=O)N(C)Cc3ccccc3)c(=O)c2c1C | -12.2% |

| SMILES | inhibition |
| --- | --- |
| O=C1CCCCC(=O)N(c2ccccc2)c2ccccc21 | 7.2% |
| O=C(CSc1nnc(Cn2nnc3ccccc32)o1)N(Cc1ccc(Cl)cc1)c1ccccc1 | 48.7% (active) |
| C=C1C(=O)O[C@H]2[C@H]1[C@@H](O)CC(=C)[C@@H]1CC(=O)[C@@H](C)[C@H]21 | 9.7% |
| CC1CCCC(C)N1C(=O)c1cccc2c1-c1ccccc1/C2=N/O (stereo not given) | 75.8% (active) |
| CN1CCN(C(=S)Nc2ccc(Oc3ccccc3)cc2)CC1 | 6.6% |
| CCN1C=CC(=C2C(=O)c3ccccc3C2=O)C=C1 | 90.4% (active) |
| CC(=O)OC(C(=O)NC1CCCCC1)c1ccc(Cl)c(Cl)c1 (stereo not given) | -34.6% |
| Cc1cc(OCc2ccc(C(=O)n3cccn3)o2)ccc1Cl | -24.5% |
| Cc1ccc(C(C)C)c(OCCNC(=O)c2cncc(Br)c2)c1 | 16.6% |
| CC(=O)Nc1ccc(S(=O)(=O)NCc2nc(-c3ccccc3)no2)cc1 | -7.6% |
| COc1ccc(CNCc2cc(OC)ccc2OC)cc1 | -19.6% |
| O=c1c(Cc2ccc(F)cc2)c(O)ccn1C1CCCCC1 | -17.4% |
| CCOC(=O)C1(Cc2ccc(OC)cc2)CCN(C(=O)CCn2cccn2)CC1 | 1.1% |
| COc1cccc(OC)c1-c1nn(-c2ncc(C(F)(F)F)cc2Cl)c(=O)o1 | -7.3% |
| CC(=O)c1cccc(NC(=S)Nc2ccn(Cc3cccc4ccccc34)n2)c1 | -5.1% |
| O=C(O)c1ccc(Nc2ncnc3scc(-c4ccccc4)c23)cc1 | -63% |
| CCCCNC(=O)N1CCN(c2ccccc2OC)CC1 | -17.5% |
| O=C(NCc1ccco1)c1c[nH]c2ccc(S(=O)(=O)N3CCOCC3)cc2c1=O | -21.1% |
| Clc1ccc(CNC2CCCC2)cc1 | 9.1% |
| CCOC(=O)Cc1cc(=O)n2[nH]cc(-c3cccc(Br)c3)c2n1 | 27.2% |
| Cc1cc(C)nc(SCC(=O)Nc2ncc(C(F)(F)F)cc2Cl)n1 | -28.9% |
| CCN1CCN(C(=S)c2ccc(O)cc2)CC1 | -31% |
| Cc1c(CN(C)Cc2cn(C)nc2-c2ccccc2F)[nH]c2ccccc12 | -13.2% |
| CCc1ccc(-c2cc(C)no2)cc1S(=O)(=O)N1CCN(c2ccc(F)cc2)CC1 | 5.8% |

| SMILES | inhibition |
| --- | --- |
| CC1CCc2cc(F)ccc2N1C(=O)CCl (stereo not given) | 66.7% (active) |
| Cc1ccc(S(=O)(=O)NC(Cc2ccccc2)C(=O)O)cc1 (stereo not given) | -30.6% |
| Clc1ccccc1OCCn1cnc2ccccc21 | -21.1% |
| COc1cccc(NC(=O)Nc2nc(SC)ns2)c1 | -38% |
| COc1cccc(N(C(=O)c2sc(C)nc2C)C(C(=O)NCC2CCCO2)c2ccccc2)c1 (stereo not given) | -28.5% |
| Cc1cc(/C=c2\sc3nc4ccccc4n3c2=O)c(C)n1-c1ccc(C(=O)O)cc1 | 20.6% |
| Cc1cc(C2=NNC(=NC3CCCCC3)SC2)c(C)n1-c1c(C)n(C)n(-c2ccccc2)c1=O | 2.7% |
| COc1ccc(C2C(C(=O)N3CCC(C)CC3)c3ccccc3C(=O)N2C)cc1 (stereo not given) | -14.1% |
| CCSc1nnc(NC(=O)C2CCCCC2)s1 | -31.5% |
| NNc1nc(-c2ccccc2)cc(-c2ccccc2O)n1 | 3.5% |
| COc1ccc(Oc2c(C(F)(F)F)oc3cc(OCC(=O)O)ccc3c2=O)cc1 | 4.6% |
| Cc1nc(SCC(N)=O)c(C#N)c(C)c1C | 5.5% |
| CCN(CC)CCNC(=O)CS(=O)Cc1nc(-c2ccc(C)cc2)oc1C (stereo not given) | 13.6% |
| N#C/C(=C(/O)c1ccc([N+](=O)[O-])cc1)c1nc2ccccc2[nH]1 | 3.7% |
| O=C(NCc1ccccc1OC(F)(F)F)C1CCC(=O)N(Cc2ccccn2)C1 (stereo not given) | -8% |
| CN(C)S(=O)(=O)Oc1ccc(C(=O)Nc2cccc(Cl)c2)cc1 | -35.9% |
| CCN(CC)c1ncnnc1-c1ccccc1 | -22.1% |
| O=C(COC(=O)c1ccc(Br)cc1)NCc1ccc(F)cc1 | -22.6% |
| Cn1c(=O)c(C(=O)Nc2cnccn2)c(O)c2ccccc21 | -52.8% |
| Cc1ccc(NC(=O)CN2C(=O)S/C(=C\c3ccc(C(=O)O)cc3)C2=O)cc1 | -12.7% |
| C/C(=N/NC(=O)c1nnn(-c2nonc2N)c1-c1ccccc1)c1ccncc1 | -26.6% |
| CCOC(=O)C1=C(C)N=C2c3ccccc3C(=O)C2C1c1ccc(Br)cc1 (stereo not given) | 72.4% (active) |
| C[C@]1(C(=O)NCCc2c[nH]c3ccccc23)C=C[C@@H](Cc2ccccc2)N1C(=O)c1ccccc1 | 84.6% (active) |
